From PubChem BioAssay
Results filed as inconclusive are left out. Activity calls are given as the source filed them.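 The calls were made as follows, unless noted: active = RAM network inhibition above 8.4% in each of two replicates, 3 SD over the compound average; inconclusive = above 8.4% inhibition in only one replicate; inactive = 8.4% inhibition or less in each replicate.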

Legend:
[1] = Her2 expression decrease, cell viability multiplex – SKBR3 breast tumor cells, AlphaScreen, ATP viability, primary screen (AID 461;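 active = Her2 level under about 52% in both replicate screens, with viability over 70% of control, limit read from the data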;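 as to Her2 level: lower value means less Her2 protein in the cells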;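 as to viability: percent of carrier control wells set as 100% viability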); conditions: SKBR3 Her2 protein level, 18-24 h, measured here: SKBR3 viability, ATP luminescence, at 10 µM
[2] = biological target: Receptor tyrosine-protein kinase erbB-2 (Homo sapiens) (UniProt P04626); assay: as above; conditions: 18-24 h, at 10 µM, stronger effect = lower value
[3] = reduced viability of SK-BR-3 breast cancer cells – cell-based, 24 h, human, pilot screen (AID 572;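 active = viability at or below 10% of carrier control in both of two separate runs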;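 also: compound exposure lasted between 18 and 24 h rather than exactly 24 h; 100% = carrier-treated control wells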); conditions: SK-BR-3 viability, CellTiter-Glo luminescence, at 10 µM, stronger effect = lower value
[4] = HUVEC growth inhibition – cell-based, human, primary screen (AID 575;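 active = viability at or below 30% in both replicate assays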;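 also: 100% = median of untreated cell wells with 0.1% DMSO on each plate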); conditions: HUVEC proliferation, CellTiter-Glo luminescence, 72 h; at 10 µM; stronger effect = lower value
[5] = H69AR cell proliferation blockers – human, duplicate replicates, primary screen (AID 580;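 active = viability at or under a set limit in both replicates, limit being median viability minus 3 SD, cut at about 48% in these data, passing the limit was not always enough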;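 also: 100% = mean luminescence of untreated wells and 0% = no signal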); conditions: H69AR lung tumor cells viability, ATP luminescence, 72 h; at 10 µM; stronger effect = lower value
[6] = MRP1 drug-resistance reversers in H69AR cells – cell-based, doxorubicin co-treatment, pilot screen (AID 601;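 active = viability loss from added drug above about 55%, and viability with drug at most 40%, in both replicates, limit read from the data, passing the limit was not always enough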); conditions: CellTiter-Glo, 72 h, at 10 µM; for differential viability (reversal): stronger effect = higher value
[7] = yeast transport mutant growth inhibition pilot in 384-well plates, post-Golgi transport modulator project (AID 636; in the data active = inhibition above about 31%); conditions: absorbance 615 nm, about 18 h, stronger effect = higher value
[8] = growth suppression of yeast trafficking mutant, preliminary HTS, modulators of trafficking downstream of Golgi apparatus project, 1536-format plate, OD 615 nm (AID 637; in the data active = inhibition above about 30%); conditions: yeast transport mutant growth, absorbance 615 nm, 18 h; stronger effect = higher value
[9] = S. cerevisiae growth inhibition in permissive medium (OD615), pilot counter-assay for S. cerevisiae lifespan shortening project, permissive growth control (AID 705;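 active = growth inhibition above 25% in both replicates, a cutoff set 3 SD above the mean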); conditions: OD615, 24 h, at 10 µM, stronger effect = higher value
[10] = S. cerevisiae growth inhibition in restrictive medium, OD615, pilot screen, restrictive growth control, yeast lifespan reduction project (AID 706;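 active = growth inhibition above a set limit, 3 SD over mean compound inhibition, in both replicates, cut at about 43% in these data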;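 also: modified DeaD lifespan yeast strain shifted to restrictive glucose medium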); conditions: OD615, 48 h, at 10 µM, stronger effect = higher value
[11] = doxorubicin toxicity protection in MRP-1 cells – H69AR cells, CellTiter-Glo, duplicate, MRP-1 activator project, pilot screen (AID 807;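 active = viability increase at or above a cutoff of the median across tested compounds plus 3 SD, cut at about 8.5% in these data, passing the limit was not always enough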;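 also: compound pretreatment 18-22 h then 72 h combined with doxorubicin; 0% = doxorubicin alone and 100% = vehicle without doxorubicin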); conditions: H69AR viability with doxorubicin, CellTiter-Glo luminescence; at 10 µM; stronger effect = higher value
[12] = viability of HCT116 without oncogenic beta-catenin – human colon tumor cells, pilot screen (AID 823;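 active = cell viability at or below a set limit in both duplicate runs, the limit being the all-compound median minus 4 SD, cut at about 23% in these data, passing the limit was not always enough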;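 also: 0% = wells killed by 20 µM Hyamine and 100% = untreated DMSO cell wells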); conditions: HCT116 beta-catenin knockout viability, CellTiter-Glo, 60 h; at 10 µM; stronger effect = lower value
[13] = viability of PTEN-null HCT116 cells – cell-based, HCT116 clonal line, CellTiter-Glo, pilot screen (AID 824;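 active = viability at or below 27.92% in each of two runs, the all-compound median minus 4 SD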;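 also: 0% = 20 µM Hyamine control and 100% = vehicle cell control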); conditions: HCT116 PTEN-deleted viability, 60 h, at 10 µM, stronger effect = lower value
[14] = RAM pathway blockade in budding yeast – dse1pr::URA3 reporter, 5-FOA selection, pilot screen (AID 869;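 active = inhibition over a set limit, the all-compound mean plus 3 SD, in both replicate runs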;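 also: 0% = DMSO wells with no growth and 100% = 10 µM 1-NA-PP1 with full growth; RAM network block rescues cells from 5-FOA so hits raise OD615 growth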); conditions: S. cerevisiae dse1pr::URA3 5-FOA growth, OD615, 2 d; at 10 µM; stronger effect = higher value; strain carries analog-sensitive mutant Cbk1 kinase
[15] = RAM signaling pathway blockade in yeast – S. cerevisiae, Pdr1DBD-CYC8 efflux-inhibited sensitized strain, primary screen (AID 1298);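 also: 0% = DMSO untreated cells without growth and 100% = 10 µM 1-NA-PP1 full growth; higher means more yeast growth rescued from 5-FOA killing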; conditions: S. cerevisiae cbk1-as DSE1-URA3 strain, 5-FOA growth OD615, 2 d; at 50 µM; stronger effect = higher value
[16] = H69AR cells + 2 uM doxorubicin, measured here: viability with 2 uM doxorubicin, stronger effect = lower value
[17] = H69AR cells, compound alone cytotoxicity

Sequence of Receptor tyrosine-protein kinase erbB-2 (Homo sapiens) (P04626 whole entry, looked up): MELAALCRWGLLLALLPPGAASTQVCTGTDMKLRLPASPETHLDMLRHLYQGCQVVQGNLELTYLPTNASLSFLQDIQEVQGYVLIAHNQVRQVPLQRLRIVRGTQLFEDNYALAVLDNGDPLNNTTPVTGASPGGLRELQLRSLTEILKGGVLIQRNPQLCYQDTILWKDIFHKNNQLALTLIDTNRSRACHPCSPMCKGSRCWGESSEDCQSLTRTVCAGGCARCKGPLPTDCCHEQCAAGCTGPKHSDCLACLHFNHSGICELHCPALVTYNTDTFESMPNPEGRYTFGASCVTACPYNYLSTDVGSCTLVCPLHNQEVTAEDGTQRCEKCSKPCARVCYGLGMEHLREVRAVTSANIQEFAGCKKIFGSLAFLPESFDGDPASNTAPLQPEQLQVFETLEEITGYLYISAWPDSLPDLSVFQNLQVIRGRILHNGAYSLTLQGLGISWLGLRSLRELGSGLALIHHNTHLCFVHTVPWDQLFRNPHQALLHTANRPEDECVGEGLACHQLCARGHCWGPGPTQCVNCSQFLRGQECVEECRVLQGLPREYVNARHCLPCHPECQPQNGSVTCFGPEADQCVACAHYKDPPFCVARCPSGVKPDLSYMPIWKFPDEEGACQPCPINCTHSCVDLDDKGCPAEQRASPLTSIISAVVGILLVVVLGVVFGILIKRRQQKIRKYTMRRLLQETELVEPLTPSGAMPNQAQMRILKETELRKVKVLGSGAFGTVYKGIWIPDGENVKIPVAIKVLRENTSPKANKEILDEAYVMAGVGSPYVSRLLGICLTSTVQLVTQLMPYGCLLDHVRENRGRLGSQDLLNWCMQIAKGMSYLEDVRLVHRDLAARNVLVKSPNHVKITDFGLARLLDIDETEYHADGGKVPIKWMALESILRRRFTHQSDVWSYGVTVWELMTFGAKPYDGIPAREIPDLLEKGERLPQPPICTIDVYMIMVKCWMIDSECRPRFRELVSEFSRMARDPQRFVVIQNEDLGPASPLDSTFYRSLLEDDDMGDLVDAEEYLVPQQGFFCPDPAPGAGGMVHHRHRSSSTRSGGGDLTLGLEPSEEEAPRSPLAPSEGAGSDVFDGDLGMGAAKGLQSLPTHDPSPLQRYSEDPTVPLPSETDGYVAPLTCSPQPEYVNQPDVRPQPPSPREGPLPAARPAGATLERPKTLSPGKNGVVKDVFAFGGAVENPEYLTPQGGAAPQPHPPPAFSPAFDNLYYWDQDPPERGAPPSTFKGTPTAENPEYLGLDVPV

Row | SMILES | viability [1] [%] | Her2 level [2] | viability [3] | viability [4] | viability [5] | differential viability (reversal) ([6]; H69AR cells + 2 uM doxorubicin) | viability [6, 16] [%] | viability [6, 17] [%] | inhibition [7] | inhibition [8] | growth inhibition [9] | growth inhibition [10] | viability increase [11] | viability [12] | viability [13] | inhibition [14] | RAM network inhibition [15]
1 | C=C(C)Cn1c(N2CC(C)CC(C)C2)nc2c1c(=O)[nH]c(=O)n2C (stereo unspecified) | 84 | 86% (inactive) | 84% (inactive) | 96.2% (inactive) | 83.2% (inactive) | -11.8% (inactive) | 95.1 | 83.2 | -4.93% (inactive) | 1% (inactive) | -5.73% (inactive) | 0.695% (inactive) | -5.11% (inactive) | 78.3% (inactive) | 81.2% (inactive) | 1.05% (inactive) | 1.9% (inactive)
2 | O=C1c2ccccc2C(Nc2ccc(-c3nc4ccccc4[nH]3)cc2)N1Cc1ccco1 (stereo unspecified) | 90.5 | 102% (inactive) | 90.5% (inactive) | 65.9% (inactive) | 83.1% (inactive) | 15% (inactive) | 68.1 | 83.1 | 0.4% (inactive) | 0.5% (inactive) | -0.49% (inactive) | 4.04% (inactive) | -5.99% (inactive) | 59.2% (inactive) | 62.1% (inactive) | 2.23% (inactive) | 2.26% (inactive)
3 | CC(C)CCn1c(NCCc2ccccc2)nc2c1c(=O)n(C)c(=O)n2C | 80 | 57.5% (inactive) | 80% (inactive) | 50.8% (inactive) | 81.8% (inactive) | -0.235% (inactive) | 82.1 | 81.8 | -2.93% (inactive) | 2.17% (inactive) | -0.96% (inactive) | 8.48% (inactive) | -2.21% (inactive) | 57.1% (inactive) | 57.4% (inactive) | 1.94% (inactive) | -0.32% (inactive)
4 | CC(=O)NC(CCS(C)(=O)=O)C(=O)Nc1cccc(C)c1C (stereo unspecified) | 89.5 | 93.5% (inactive) | 89.5% (inactive) | 86.8% (inactive) | 75.9% (inactive) | -15.4% (inactive) | 91.3 | 75.9 | -5.2% (inactive) | 4.33% (inactive) | -7.1% (inactive) | -8.2% (inactive) | 0.19% (inactive) | 105% (inactive) | 100% (inactive) | 0.395% (inactive) | 3.33% (inactive)
5 | O=C(CSc1nnnn1-c1ccccc1Cl)Nc1ccc2c(c1)OCCO2 | 91.5 | 96% (inactive) | 91.5% (inactive) | 101% (inactive) | 77.2% (inactive) | -7.98% (inactive) | 85.2 | 77.2 | -0.4% (inactive) | 4.33% (inactive) | 1.69% (inactive) | 3.15% (inactive) | 1.44% (inactive) | 99.4% (inactive) | 87.5% (inactive) | 2.22% (inactive) | 5.58% (inactive)
6 | COCCNC(=O)CN1CCN(Cc2cccc(Cl)c2)C1=O | 102 | 112% (inactive) | 102% (inactive) | 99.3% (inactive) | 103% (inactive) | 17.5% (inactive) | 85.4 | 103 | -5.47% (inactive) | -3.93% (inactive) | 6.16% (inactive) | 1.19% (inactive) | -0.8% (inactive) | 102% (inactive) | 95.5% (inactive) | 0.485% (inactive) | -0.14% (inactive)
7 | COC(=O)c1sc(NC(=O)COc2ccccc2OC)nc1C | 99.5 | 90% (inactive) | 99.5% (inactive) | 99.8% (inactive) | 95.1% (inactive) | 11.6% (inactive) | 83.5 | 95.1 | -6.22% (inactive) | -4% (inactive) | -1.71% (inactive) | -0.995% (inactive) | -1.51% (inactive) | 102% (inactive) | 101% (inactive) | 1.06% (inactive) | 9% (inactive)
8 | CC(=O)Nc1cccc(NC(=O)c2ccco2)c1 | 94 | 94% (inactive) | 94% (inactive) | 108% (inactive) | 91.5% (inactive) | -0.085% (inactive) | 91.6 | 91.5 | -2.21% (inactive) | -11.7% (inactive) | -5.76% (inactive) | -3.89% (inactive) | -4.18% (inactive) | 99.6% (inactive) | 98.1% (inactive) | 1.83% (inactive) | 0.76% (inactive)
9 | COCCCN1C(=O)C(=O)/C(=C(/O)c2ccc(OCC(C)C)cc2C)C1c1cccnc1 (stereo unspecified) | 109 | 110% (inactive) | 109% (inactive) | 104% (inactive) | 98.1% (inactive) | 1.47% (inactive) | 96.6 | 98.1 | -2.21% (inactive) | -2.67% (inactive) | -1.21% (inactive) | 15.7% (inactive) | 0.13% (inactive) | 106% (inactive) | 95.6% (inactive) | 0.48% (inactive) | 2.11% (inactive)
10 | COc1ccc(OC)c(NC(=O)c2cn(C)c(=O)c3cc(OC)c(OC)cc23)c1 | 104 | 104% (inactive) | 104% (inactive) | 97.2% (inactive) | 93.8% (inactive) | 5.68% (inactive) | 88.1 | 93.8 | -0.41% (inactive) | 28.7% (inactive) | -17.3% (inactive) | -19.3% (inactive) | -4.55% (inactive) | 99.6% (inactive) | 96.7% (inactive) | 0.435% (inactive) | 3.89% (inactive)
11 | CC(=O)Nc1cccc(Oc2nc(C)cc(C)c2C#N)c1 | 96.5 | 106% (inactive) | 96.5% (inactive) | 94.1% (inactive) | 87.3% (inactive) | -4.33% (inactive) | 91.7 | 87.3 | -2% (inactive) | 0.5% (inactive) | -17.1% (inactive) | -19.5% (inactive) | 2.21% (inactive) | 107% (inactive) | 102% (inactive) | 1.34% (inactive) | 0.78% (inactive)
12 | O=C(C1COc2ccccc2O1)N1CCCC1 (stereo unspecified) | 80 | 112% (inactive) | 80% (inactive) | 86.8% (inactive) | 94.8% (inactive) | 1.71% (inactive) | 93.1 | 94.8 | -1.41% (inactive) | -10.2% (inactive) | -16.3% (inactive) | -10.1% (inactive) | -0.88% (inactive) | 105% (inactive) | 96.9% (inactive) | 2.62% (inactive) | -0.78% (inactive)
13 | Cc1c(C(=O)OCc2ccccc2)[nH]c2c1C(=O)CC(c1ccco1)C2 (stereo unspecified) | 86.5 | 40.5% (active) | 86.5% (inactive) | 7.06% (active) | 6.48% (active) | -2.23% (inactive) | 8.71 | 6.48 | 4.87% (inactive) | -0.5% (inactive) | -15.1% (inactive) | -7.56% (inactive) | -4.85% (inactive) | 16.3% (active) | 18.2% (active) | 1.69% (inactive) | 1% (inactive)
14 | CCOC(=O)N1CCC(NC(=O)c2cc(C(=O)NC3CCCC3)ccc2CO)CC1 | 97.5 | 104% (inactive) | 97.5% (inactive) | 97.4% (inactive) | 92.8% (inactive) | 5.52% (inactive) | 87.3 | 92.8 | -6.8% (inactive) | 6% (inactive) | 3.62% (inactive) | -3.18% (inactive) | -0.72% (inactive) | 92.1% (inactive) | 90.2% (inactive) | 1.87% (inactive) | 1.13% (inactive)
15 | CN(C)CCCNC(=O)CCC1CCCCC1 | 93 | 78% (inactive) | 93% (inactive) | 101% (inactive) | 94% (inactive) | 9.09% (inactive) | 84.9 | 94 | -7.16% (inactive) | 1.17% (inactive) | -1.1% (inactive) | -3.73% (inactive) | 0.26% (inactive) | 99.5% (inactive) | 107% (inactive) | 0.2% (inactive) | 6.01% (inactive)
16 | C=CCn1c(SCc2cccc(C#N)c2)nnc1-c1ccccc1O | 86.5 | 102% (inactive) | 86.5% (inactive) | 85.9% (inactive) | 92.4% (inactive) | 0.595% (inactive) | 91.8 | 92.4 | -4.4% (inactive) | -1.5% (inactive) | 4.16% (inactive) | 3.15% (inactive) | -4.01% (inactive) | 96.2% (inactive) | 88.4% (inactive) | 2.62% (inactive) | 8.45% (inactive)
17 | CC1=C(C)CC2C(=O)N(c3cccc4ccccc34)C(=O)C2C1 (stereo unspecified) | 104 | 114% (inactive) | 104% (inactive) | 80.1% (inactive) | 85.7% (inactive) | 2.52% (inactive) | 83.2 | 85.7 | -6.53% (inactive) | -11.3% (inactive) | 75.2% (active) | 67.6% (active) | -0.78% (inactive) | 100% (inactive) | 96.5% (inactive) | 0.295% (inactive) | 2.23% (inactive)
18 | COc1ccc(C(=O)NCc2nnc(SC)n2C2CCCCC2)cc1 | 104 | 91% (inactive) | 104% (inactive) | 81.2% (inactive) | 92% (inactive) | 9.5% (inactive) | 82.5 | 92 | -3.33% (inactive) | -3.44% (inactive) | -4.53% (inactive) | 3.39% (inactive) | -1.51% (inactive) | 99.8% (inactive) | 96.4% (inactive) | 1.08% (inactive) | 2.76% (inactive)
